High-throughput results deposited in PubChem BioAssay by National Center for Advancing Translational Sciences (NCATS).
The list is not random: actives were taken first. Their share in the collection is about 5.7%.
L3MBTL1 inh: qHTS Assay for the Inhibitors of L3MBTL1. Lethal(3)malignant brain tumor-like protein 1 (Homo sapiens), Q9Y468. AlphaScreen L3MBTL1–H3K9me1 peptide binding. Potency, µM (top dose mostly 57.1 µM), for inactives: at the highest dose activity, negative = inhibition, hits mostly inhibitors. 230,000 compounds, 0.66% hits. AID 485360, 2010; further: potency means the concentration at half of the fitted maximal effect; on the % scale 0 is the no-effect control and ±100 the full control effect; nearly all actives have a fitted effect of over 60% in size
Target sequence (Q9Y468 whole entry, looked up): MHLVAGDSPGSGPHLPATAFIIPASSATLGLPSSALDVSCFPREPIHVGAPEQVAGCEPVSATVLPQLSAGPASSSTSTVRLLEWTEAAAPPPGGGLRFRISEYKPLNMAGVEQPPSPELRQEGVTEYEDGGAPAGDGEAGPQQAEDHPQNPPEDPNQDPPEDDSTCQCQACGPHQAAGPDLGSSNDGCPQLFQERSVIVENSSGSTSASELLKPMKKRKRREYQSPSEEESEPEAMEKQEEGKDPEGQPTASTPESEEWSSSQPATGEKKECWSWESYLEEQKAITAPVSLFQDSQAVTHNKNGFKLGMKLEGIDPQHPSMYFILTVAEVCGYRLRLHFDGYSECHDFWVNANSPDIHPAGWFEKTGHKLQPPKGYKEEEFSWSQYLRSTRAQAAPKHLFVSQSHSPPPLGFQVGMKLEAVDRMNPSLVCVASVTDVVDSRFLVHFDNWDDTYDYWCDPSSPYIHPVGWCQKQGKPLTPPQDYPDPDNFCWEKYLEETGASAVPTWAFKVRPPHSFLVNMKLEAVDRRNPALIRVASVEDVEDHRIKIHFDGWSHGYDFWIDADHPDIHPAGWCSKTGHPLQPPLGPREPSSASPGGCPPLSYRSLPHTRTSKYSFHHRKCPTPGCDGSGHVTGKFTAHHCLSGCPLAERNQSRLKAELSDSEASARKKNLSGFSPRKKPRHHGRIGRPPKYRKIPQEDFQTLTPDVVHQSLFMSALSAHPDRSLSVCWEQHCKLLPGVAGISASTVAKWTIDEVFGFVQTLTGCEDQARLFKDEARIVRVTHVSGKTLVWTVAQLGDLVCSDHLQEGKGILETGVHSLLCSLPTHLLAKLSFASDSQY
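Displacement of a biotinylated histone H3(1-15) peptide monomethylated at Lys9 (75 nM) from L3MBTL1 (50 nM) was measured by AlphaScreen after a 30 min room-temperature compound incubation; cefsulodin titration served as intraplate control.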
PI5P4Ka inh: qHTS for Inhibitors of phosphatidylinositol 5-phosphate 4-kinase (PI5P4K). Phosphatidylinositol 5-phosphate 4-kinase type-2 alpha (Homo sapiens), P48426. PI5P4Kalpha enzyme, ADP-Glo luminescence, 60 min; stronger effect = lower value. max response, %. 330,000 compounds, 1.2% hits. AID 652105, 2013; active means max response of -50% or lower; inconclusive means between -30% and -50%; inactive means -30% or higher; further: value at the top dose of about 77 µM; on the % scale 0 is the no-effect control and ±100 the full control effect
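Luminescence from ADP-Glo served as readout of PI5P4Kalpha activity in a qHTS format. Reaction: enzyme, substrate, compound, ATP at 5 microM final, 60 min at RT.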
JMJD2A Tudor inh: qHTS Assay for Inhibitors of JMJD2A-Tudor Domain. Potency, µM (highest dose often 114 µM), for inactives: top-dose activity change, negative = inhibition, usual class: inhibitors. AlphaScreen JMJD2A-Tudor / H3K4me3 peptide binding. AID 504339, 2011. 390,000 compounds, 4.4% hits; further: potency means the concentration at half of the fitted maximal effect; on the % scale 0 is the no-effect control and ±100 the full control effect; nearly all actives have a fitted effect of over 50% in size
KDM4E inh: qHTS Assay for Inhibitors of Human Jumonji Domain Containing 2E (JMJD2E). AID 2147, 2009. Lysine-specific demethylase 4E (Homo sapiens), B2RXH2. Potency, µM (highest dose often 57.1 µM), for the others: at the top dose activity change, negative = inhibition, hits mostly inhibitors. 230,000 compounds, 1.6% hits. JMJD2E catalytic domain, FDH-coupled NADH fluorescence (FDH is formaldehyde dehydrogenase); active means well fitted inhibition curve with a large enough effect, not every such curve was filed as active; inconclusive means small, poorly fitted or top-dose-only effect, or another doubt; inactive means no such curve, though single readings can be large or run the other way;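 further: potency means the concentration at half of the fitted maximal effect; 0% = wells with enzyme and -100% = buffer wells without enzyme; nearly all actives have a fitted effect of over 50% in size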
BAZ2B block: qHTS Assay for Inhibitors of BAZ2B. Bromodomain adjacent to zinc finger domain protein 2B (Homo sapiens), Q9UIF8. AlphaScreen BAZ2B-H3K14Ac peptide displacement. Potency, µM (highest dose often 114 µM), for the others: at the top dose activity change, negative = inhibition, most hits filed as inhibitors. 360,000 compounds, 4.4% hits; further: potency means the concentration at half of the fitted maximal effect; on the % scale 0 is the no-effect control and ±100 the full control effect; nearly all actives have a fitted effect of over 60% in size
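Protein-peptide AlphaScreen: BAZ2B 50 nM, b-H3K14Ac 50 nM, 1x PBS pH 7.4 + 0.01% Tween-20. Preincubation 30 min RT; cpd 30 min RT (top 110 uM); beads 20 min RT, light-protected.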
HP1b binding inh: HTS for Inhibitors of HP1-beta Chromodomain Interactions with Methylated Histone Tails. Chromobox protein homolog 1 (Homo sapiens), P83916. AlphaScreen HP1-beta / biotin-H3K9me3 peptide binding. Potency, µM (series often up to 114 µM), for the others: at the highest dose activity change, negative = inhibition, usual class: inhibitors. 390,000 compounds, 0.56% hits. AID 540317, 2011; further: potency means the concentration at half of the fitted maximal effect; nearly all actives have a fitted effect of over 70% in size
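HP1-beta protein (50 nM final) preincubated 30 min at room temperature with biotinylated H3(1-18)K9me3 peptide (50 nM) in PBS pH 7.4, 0.01% Tween-20, then compound added for 30 min. AlphaScreen streptavidin donor/nickel chelate acceptor beads (10 ug/mL final), 30 min dark, luminescence read.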
ADP-Glo interf: qHTS for Inhibitors of PI5P4K: ADP-Glo counter assay; shares compounds with PI5P4Ka inh; ADP-Glo detection counter-screen, luciferase luminescence, no enzyme; Potency, µM (highest dose often 76.9 µM), for the others: at the top dose activity change, negative = inhibition, hits mostly inhibitors; 1,100 tested, under 10 active; AID 743285, 2014
* = called active by the depositor; ? = inconclusive; · = no result shown; [ ] = dose if it differs, or a comment. Unless noted, the call rests on the fitted dose curve; in most records, active means well fitted curve in the direction sought with a large enough effect; inconclusive means small, poorly fitted or top-dose-only effect, or another doubt; inactive means no such curve, though single readings can be large; an effect the other way counts as inactive or inconclusive.

SMILES	L3MBTL1 inh	PI5P4Ka inh	JMJD2A Tudor inh	KDM4E inh	BAZ2B block	HP1b binding inh	ADP-Glo interf
CC(=O)Nc1cccc(-c2ccnc3c2CC(C(=O)NCc2ccco2)O3)c1 (centres undefined)	·	-50.1*	·	·	·	·	4.9%
CC(C)(C)NC(=O)C(c1ccc(C#N)cc1)n1c(=O)c(-c2ccco2)nc2ccccc21 (centres undefined)	·	-56.8*	·	·	·	·	2.1%
Cc1c(NC(=O)c2ccco2)c(=O)n(-c2ccccc2)n1C	4.2%	-4.1	-7.8%	·	10.9%	35.3%	·
COc1ccc(N2CC(O)=C(c3nc(-c4ccccc4)cs3)C2=N)cc1	·	-53.2*	-18.4%[11.4 µM]	-29.6%	2.5%	2.4%	-2.2%
O=C(O)c1ccc(/C=C2\SC(=S)N(NC(=O)c3ccccc3[N+](=O)[O-])C2=O)cc1	·	?	-19.1%	·	-3.0%	16.2%	·
CCN(CC)C(=O)CC(c1cc(OC)c(OC)c(OC)c1)c1c(OC)cc(OC)c2c(-c3ccccc3)cc(=O)oc12 (centres undefined)	·	-56.0*	56.2µM*	-4.3%	50.1µM*	-0.2%	2.7%
NC(=S)NN=C1CCC2(CCCCC2)CC1	·	3.0	-15.8%	·	·	17.6%	·
O=S(=O)(c1ccccc1)N1N=C(c2cccs2)CC1c1ccc(Br)cc1 (centres undefined)	4.8%	-54.6*	-2.2%	7.2%	-35.0%	27.0%	5.3%
c1ccc(-c2nc(-c3cccc4ccccc34)c(Nc3ccc4ccccc4c3)o2)cc1	·	·	·	-13.8%	·	·	·
Cc1cc(C)c2nc(-c3ccccn3)cc(C(=O)Nc3ccc(S(=O)(=O)Nc4onc(C)c4C)cc3)c2c1	?	-66.0*	56.2µM*	-5.0%	35.5µM*	50.1µM*	-1.0%
CC1=CC(c2ccccc2)n2nc(N3C(=O)c4ccccc4C3=O)nc2N1 (centres undefined)	-7.5%	·	-29.9%	10.0%	-37.2%	29.5%	·
COc1ccc2c(Cl)c(C(=O)N/N=C/c3c(C)[nH]c4ccccc34)sc2c1	-0.4%	-8.1	?	?	-5.3%	-4.8%	·
CCN(CC)S(=O)(=O)c1ccc(C(=O)Nc2nnc(NC(=S)Nc3ccccc3)s2)cc1	4.6%	-58.8*	?	-1.0%	-13.1%	-12.9%	5.9%
CCOc1ccc(CNC(=O)C2CCN(S(=O)(=O)c3ccc4c(ccn4C)c3)CC2)cc1	·	·	-16.0%	·	-3.8%	18.1%[57 µM]	·
Cc1nn2c(=O)cc(COC(=O)c3ccc(NC(=O)c4cccc(Br)c4)cc3)nc2s1	·	·	-21.2%	·	-4.8%	-16.5%	·
CC(C)N(CCC(=O)c1ccc2ccccc2c1)Cc1ccccc1	-12.2%	-89.0*	50.1µM*	35.5µM*	16.7%	-27.9%	-8.9%
COc1cc(OC)cc(C(=O)Nc2nc3ccc(S(C)(=O)=O)cc3s2)c1	0.4%	-74.0*	-10.5%	?	-10.8%	25.9%	-16.5%
Cc1ccc2scc(N3CCCCC3)c(=O)c2c1	·	·	?	·	?	3.6%[57 µM]	·
COc1cc2nc(Nc3ccc(C)c(Cl)c3)nc(N)c2cc1OC	·	-59.8*	-34.5%	·	?	-22.1%	4.0%
O=C(NCC1CCCCC1)c1cccc([N+](=O)[O-])c1	7.6%	-62.2*	-9.7%	·	?	37.1%	0.8%
NC(=O)[C@@H]1CC2(CC(c3cccc(NC(=O)COc4ccc(Cl)cc4)c3)=NO2)CN1C(=O)COc1ccc(Cl)cc1 (some centres undefined)	·	-7.5	-19.4%	-9.4%	-10.7%	25.9%	-9.3%
NC(Cc1ccc(C(F)(F)F)cc1)c1csc(NC(=O)Nc2ccccc2Oc2ccccc2)n1 (centres undefined)	·	-50.3*	·	·	·	·	-1.2%
CC(=O)Oc1ccc(C(=O)Nc2cccc(C(=O)Nc3ccccc3C(=O)O)c2)cc1	·	-51.0*	-11.4%	·	0.8%	18.5%	3.0%
Cc1ccc(NC(=O)CN(C)C(=O)c2cccc(-n3cccc3)c2)cc1	3.98µM*	-101.1*	?	·	11.2µM*	20µM*	-1.3%
Cc1cccc(NC(=O)CNC(=O)c2cccc(-n3cccc3)c2)c1C	3.55µM*	-80.4*	14.1µM*	·	14.1µM*	?	-9.7%
SMILES	L3MBTL1 inh	PI5P4Ka inh	JMJD2A Tudor inh	KDM4E inh	BAZ2B block	HP1b binding inh	ADP-Glo interf
N#CC1=C(N)Oc2n[nH]c(-c3ccncc3)c2C1c1ccsc1 (centres undefined)	-5.8%	·	-24.6%	-4.5%	9.5%	6.2%	·
O=C(Nc1ccc(S(=O)(=O)NCc2ccco2)cc1)C1CCCCC1	-0.9%	-15.2	-17.5%	-7.1%	-35.4%	15.8%	·
COc1ccc(Nc2nc(N)c(C(=O)c3ccc(F)cc3)s2)cc1	·	-53.9*	?	·	20.7%	-4.1%	0.9%
CCn1c(SCC(=O)Nc2ccc3c(c2)n(C)c(=O)n3C)nnc1-c1ccncc1	·	-2.0	-11.8%	·	?	9.7%	·
c1ccc(CN2CCc3[nH]c4ccccc4c3C2)cc1	·	-8.6	?	·	·	-10.2%	·
Cc1cccc(OCC(=O)Nc2cccc3cccnc23)c1C	·	·	1.0%	·	0.1%	29.9%	·
Cc1ccc(-c2onc3ccc(C(=O)O)cc23)cc1	·	-52.3*	-20.5%	·	-19.7%	28.3%	0.7%
Cc1cc(Cl)ccc1OCC(=O)NCC(=O)N/N=C/c1ccco1	0.7%	-4.2	-6.1%	-4.1%	-3.7%	23.0%	·
c1ccc2c3c([nH]c2c1)-c1[nH]ncc1CC3	-5.6%	·	?	?	?	-16.5%	·
Cc1ccc([N+](=O)[O-])cc1NC(=O)CCSc1ccc(Cl)cc1	10.0%	-70.2*	-12.2%	6.8%	-3.0%	13.7%	-2.1%
O=c1oc2ccccc2cc1-c1csc(Nc2nc3c(F)cccc3s2)n1	-2.6%	-55.3*	-13.9%	4.0%	14.8%	35.2%	-4.6%
COc1ccc(C(=O)N2CCCC2(C)C(=O)O)cc1C(F)(F)F (centres undefined)	·	-87.0*	·	·	·	·	0.5%
CC(=O)Nc1sc(N)nc1-c1ccccc1	·	-0.1	-27.7%	-3.6%	3.7%	11.5%	·
COc1ccc(NC(=O)C(c2ccc(OC)cc2)n2c(=O)c(-c3ccco3)nc3ccccc32)cc1 (centres undefined)	·	-20.7	·	·	·	·	·
